Reference: article PMC4336329 (PLoS ONE, 2015)
In all, about 310,000 compounds went through this assay and about 14,000 (4.5%) showed an effect of 50% or more. Effects have a minus sign here. This excerpt belongs to a sample that is enriched for strong results.

The compounds below were run against human ether-à-go-go-related gene (hERG) potassium channel (human, UniProt Q12809) (assay: primary screen, population patch clamp on CHO cells stably expressing hERG; higher = less effect of the substance).
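Further: peak tail current of the secondary pulse compared with the same well before compound.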

Chain of human ether-à-go-go-related gene (hERG) potassium channel (Q12809 whole entry, looked up): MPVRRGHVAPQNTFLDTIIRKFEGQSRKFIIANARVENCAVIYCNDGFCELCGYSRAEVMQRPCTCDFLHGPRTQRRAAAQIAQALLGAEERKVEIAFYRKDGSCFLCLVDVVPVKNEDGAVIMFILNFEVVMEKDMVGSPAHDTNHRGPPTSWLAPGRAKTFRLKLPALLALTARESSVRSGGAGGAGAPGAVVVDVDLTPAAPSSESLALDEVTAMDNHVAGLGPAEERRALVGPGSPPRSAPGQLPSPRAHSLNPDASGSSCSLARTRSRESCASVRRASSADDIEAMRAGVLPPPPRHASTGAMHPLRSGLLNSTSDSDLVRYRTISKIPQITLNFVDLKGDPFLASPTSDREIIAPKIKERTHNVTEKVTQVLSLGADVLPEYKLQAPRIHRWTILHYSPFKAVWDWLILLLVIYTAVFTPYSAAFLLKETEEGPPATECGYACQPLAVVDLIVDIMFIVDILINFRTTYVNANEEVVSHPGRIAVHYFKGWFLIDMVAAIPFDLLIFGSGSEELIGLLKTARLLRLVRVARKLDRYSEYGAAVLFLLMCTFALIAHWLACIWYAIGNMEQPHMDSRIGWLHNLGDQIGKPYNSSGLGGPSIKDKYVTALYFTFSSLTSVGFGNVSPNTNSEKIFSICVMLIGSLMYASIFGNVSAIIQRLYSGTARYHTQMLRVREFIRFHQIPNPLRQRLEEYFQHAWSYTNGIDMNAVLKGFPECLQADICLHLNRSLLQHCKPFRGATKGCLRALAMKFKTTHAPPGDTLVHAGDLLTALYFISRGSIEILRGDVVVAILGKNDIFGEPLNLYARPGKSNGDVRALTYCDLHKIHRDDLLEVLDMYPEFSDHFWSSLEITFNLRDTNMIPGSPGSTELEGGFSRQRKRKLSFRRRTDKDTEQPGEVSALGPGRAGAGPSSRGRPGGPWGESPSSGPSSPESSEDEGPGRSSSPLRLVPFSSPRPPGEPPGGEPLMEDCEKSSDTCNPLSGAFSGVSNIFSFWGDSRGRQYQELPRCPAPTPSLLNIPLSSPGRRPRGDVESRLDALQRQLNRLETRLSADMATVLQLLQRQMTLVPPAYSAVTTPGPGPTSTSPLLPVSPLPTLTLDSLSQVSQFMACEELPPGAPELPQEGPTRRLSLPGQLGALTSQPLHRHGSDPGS

SMILES	hERG current change (%, negative = inhibition) at 10uM
Cc1nn(CCC(=O)O)c(C)c1C	5.72%
Cc1ccc(CCN2CC(C(=O)N3CCN(c4ccc(F)cc4)CC3)CC2=O)cc1 (centres unmarked)	-57.4%
C=CCn1c(=N)n(CC(O)c2ccco2)c2ccccc21.Cl (centres unmarked)	-23.1%
Brc1cccc(C=Nc2cccc3ncccc23)c1	7.37%
Cc1cc(NC(=O)CSc2nc3sc4c(c3c(=O)n2C)CCCC4)no1	7.47%
CN1CCN(CCC(=O)N/N=C/c2cc3c(cc2[N+](=O)[O-])OCO3)CC1	9.64%
CCN1CCN(c2ncnc3sc(C(=O)Nc4ccccc4F)c(C)c23)CC1	-67%
CCOC(=O)c1c(CNCCN(CC)CC)n(C)c2cc(Br)c(OC)cc12.Cl	-68.5%
Cl.O=C(CN1CCN(C2CCCCC2)CC1)Nc1ccccc1N1CCCCC1	-66.2%
O=C(OCc1nnc(-c2ccc([N+](=O)[O-])cc2)o1)C1CCN(C(=O)c2ccc(F)cc2)CC1	-76%
COc1ccc(/C=N/NC(=O)c2ccc(O)cc2)cc1CN1CCCc2ccccc21	0.817%
Cc1nn(-c2ccccc2)c(N2CCCCC2)c1/C=N/NC(=O)c1ccncc1	7.3%
O=C(/C=C/c1cccc([N+](=O)[O-])c1)NC1CC2CCC1C2 (centres unmarked)	-24.7%
Cc1cc(C)c2nc(N3CCC(C(=O)NCc4ccccn4)CC3)sc2c1	-25.3%
CC(C)(c1ccccc1)c1ccc(OCC(O)CNC2CCN(Cc3ccccc3)CC2)cc1.O=C(O)C(=O)O (centres unmarked)	-72.8%
COc1ccc(-c2ccc(NS(=O)(=O)c3cc([N+](=O)[O-])c(C)c([N+](=O)[O-])c3)cc2)nn1	-11.3%
OCCC1CCCCN1CC(O)COCc1ccc(Cl)cc1 (centres unmarked)	-7.29%
O=C(Cn1nc2sc3ccccc3n2c(=O)c1=O)c1cccs1	7.63%
Cc1ccc(Nc2ncc3c(n2)CC(C)CC3=O)c(C)c1 (centres unmarked)	0.876%
COc1cc2c(cc1OC)C(C(=O)NCc1cccnc1)C(c1cccnc1)N(C)C2=O (centres unmarked)	9.05%
CC(C)Cc1ccc(C(C)C(N)=Nc2ccc(O)cc2)cc1.Cl (centres unmarked)	-80.2%
O=C(COC(=O)CCSc1ccccc1)NCc1ccccc1Cl	22.4%

SMILES	hERG current change (%, negative = inhibition) at 10uM
COc1ccc(NC(=O)N[C@@H](CCSC)C(=O)O)cc1OC	-0.994%
Cc1ccc(-n2nc3c(=O)n(CC(=O)NC(C)CCc4ccccc4)nc(C)c3c2C)cc1 (centres unmarked)	6.77%
O=C(CN(Cc1ccccc1)S(=O)(=O)c1ccc(Br)cc1)NCC1CCCO1 (centres unmarked)	-77.2%
O=C(c1ccc(Cl)cc1)C1CCN(C(=O)NC2CCCCC2)CC1	-6.29%
COc1ccccc1N1C(=O)CC(N2CCN(c3ccc(Cl)cc3)CC2)C1=O (centres unmarked)	1.61%
Cc1ccccc1C(=O)NNC(=O)Nc1ccccc1	11.6%
O=C1CN=C(c2ccccc2)c2ccccc2N1	8.11%
CN(C)/C=N/c1[nH]ncc1C#N	16%
Cn1c(N)c(C(=O)COC(=O)CCC2CCCC2)c(=O)n(C)c1=O	-43.3%
Br.CC(C)(C)c1ccc(C2=CSC3=NCCN23)cc1	-55.8%
O=C(CC1SC(=O)N(c2ccccc2)C1=O)Nc1cccc2ccccc12 (centres unmarked)	11.7%
CC#CC(=O)N1CCC(C(=O)Nc2ccc(Oc3ccccc3)nc2)CC1	1.55%
CC(=O)Nc1ccn(-c2ccccc2)n1	8.89%
CCC(C)(C)C1CCc2c(sc(NC(=O)c3ccccc3C(=O)O)c2C#N)C1 (centres unmarked)	10.3%
O=C(CSc1ccc2nnc(-c3ccc(Cl)cc3)n2n1)N1CCCc2ccccc21	1.71%
Brc1ccc(-n2cccc2/C=N/n2cnnc2)cc1	-25.1%
Cc1csc(NC(=O)C2C3C=CC(C3)C2C(=O)O)n1 (centres unmarked)	-6.11%
CCCS(=O)(=O)N1CCN(Cc2ccc(OCc3ccccc3)c(OC)c2)CC1.O=C(O)C(=O)O	-43.2%
CCN(CC)S(=O)(=O)c1ccc(N2CCCC2)c(NC(=O)C2=COCCO2)c1	-40%
Cc1nc(N2CCN(c3ccccn3)CC2)c2c(C)c(C(=O)Nc3ccc(Cl)cc3)sc2n1	-7.01%
Cc1cccn2c(=O)c3cc(C(=O)N4COCC4(C)C)n(Cc4ccccc4)c3nc12	1.23%
NCc1cccc(CNc2ccc([N+](=O)[O-])cc2C(N)=O)c1	-19.9%

SMILES	hERG current change (%, negative = inhibition) at 10uM
CCc1c(C)sc(NC(=O)c2cc(-c3cc(OC)ccc3OC)on2)c1C#N	3.3%
COc1ccc(CNC(=O)COC(=O)[C@H](Cc2c[nH]c3ccccc23)NC(=O)c2cccs2)cc1	-0.701%
CCOc1cc(C(=O)N2CCC(CC3CC(c4ccccc4)=NO3)(C(=O)NCc3ccc(OC)cc3)CC2)cc(OCC)c1OCC (centres unmarked)	-8.88%
CC(C)(C)c1ccc(COc2ccsc2C(=O)O)cc1	-6.72%
CC(C)OCCCNC(=S)N1CCC(C(=O)c2ccc3c(c2)OCCO3)CC1	-22.9%
COC(=O)CN(c1cccc(C(C)=O)c1)S(C)(=O)=O	9.02%
O=C(COc1ccc(/C=N/NC(=O)c2cc3ccccc3o2)cc1Cl)Nc1ccccc1	6.96%
COc1ccc(OC)c(S(=O)(=O)Nc2ccc3c(c2)n(C)c(=O)n3C)c1	1.61%
CC1CCCCN1S(=O)(=O)c1ccc(S(=O)(=O)N2CCCC2)cc1 (centres unmarked)	5.9%
COC(=O)C1=C(C)N(CCc2ccccc2)C(=O)/C1=C\c1ccco1	-4.19%
O=C1CCCN1CCCNC(=S)Nc1ccc(Cl)cc1Cl	-65.5%
COC(=O)C(NC(=O)c1ccc(F)cc1)(Nc1ncc(S(=O)(=O)c2ccc([N+](=O)[O-])cc2)s1)C(F)(F)F (centres unmarked)	-52.9%
CCOc1cc(N2CCOCC2)c(OCC)cc1NC(=O)c1nc2nc(C)cc(C)n2n1	18.4%
COc1ccc(-c2c(NC(=O)c3ccco3)oc3ccc(Cl)cc3c2=O)cc1	19.7%
CCCCCCOC(=O)C(C#N)c1nc2ccccc2nc1N1CCOCC1 (centres unmarked)	1.23%
CC(=O)N1CCN(C(=O)COc2ccc3oc4c(c3c2)CCCC4)CC1	-25.4%
CC1CCCN(CC(O)COCC2COc3ccccc3O2)C1.Cl (centres unmarked)	-28.2%
Nc1cc(C(=O)OCC(=O)N2CCOCC2)ccc1Cl	17.8%
O=C(/C=C/c1cccc([N+](=O)[O-])c1)N1CCN(S(=O)(=O)c2cccs2)CC1	-62.2%
Cl.O=C(CCCN1CCC(c2ccccc2)C1)c1ccc2c(c1)OCCO2 (centres unmarked)	-70.3%
CC(C)(C)NC(=S)NC(=O)C12CCC3CC(CC(C3)C1)C2	6.45%
CCOC(=O)N1CCC(Nc2c(-c3ccccc3)c(=O)c2=O)CC1	-23.2%

SMILES	hERG current change (%, negative = inhibition) at 10uM
CCOc1nc(NCCN2CCOCC2)nc(Nc2ccc(C)cc2)n1	-65.3%
COCCNC(=O)CSc1cc(=O)n(C)c2cc(Cl)ccc12	2.04%
Cc1ccc(C)c(Cn2nnc3c(=O)[nH]c(C4CCCN(C(=O)CC(C)C)C4)nc32)c1 (centres unmarked)	-14.6%
CCOC(=O)c1ccc(NC(=O)CN2C(=O)NC3(CCCCCCC3)C2=O)cc1	-7.35%
COc1ccc(NC(=O)CCC(=O)c2cccs2)cc1Cl	17.6%
CCc1cc(C(c2cccc(OC)c2)N2CCOCC2)c(NC(=O)c2ccccc2)s1 (centres unmarked)	-1.91%
Br.N=c1n(CC(=O)c2ccc([N+](=O)[O-])cc2)c2ccccc2n1Cc1ccccc1	-70.1%
COC(=O)c1[nH]c2c(c1C)C(=O)CC(c1ccc(OC)c(OC)c1)C2 (centres unmarked)	-0.262%
CC(C)CCN1C(Nc2ccccc2)=NC[C@@H]1CC(C)C	-33.4%
C=C1c2ccccc2NC(=O)N1c1ccc(OC)cc1	12.8%
CCn1nc(C)c(NS(=O)(=O)c2ccc(C)cc2)c1C	-0.126%
N=c1n(CCOc2ccccc2)c2ccccc2n1CCN1CCOCC1	-42.9%
CCOC(=O)c1ccc(NC(=O)CN2CCN(Cc3ccccc3)CC2)cc1	-51%
COc1cccc(N2CCN(CC(=O)Nc3ccc(SC(F)F)cc3)CC2)c1	-65.5%
CN1CCN(C(=O)c2ccc(CSc3nc4ccncc4n3Cc3ccc(F)cc3)cc2)CC1	0.727%
COc1ccc(NS(=O)(=O)c2ccc(NC(=O)Cc3cccs3)cc2)cc1	12.7%
COc1ccc2nc(N3CCCC(C(=O)NCCCN4C(C)CCCC4C)C3)sc2c1 (centres unmarked)	-34.1%
COc1ccc(C(=O)N2CCOCC2)cc1S(=O)(=O)N1CCC(C)CC1	-9.4%
O=S(=O)(NCC(c1cccnc1)N1CCOCC1)c1ccccc1 (centres unmarked)	4.6%
CCOc1ccc(C(=O)OC2CCCN(C)C2)cc1.Cl (centres unmarked)	-18.1%
